Where “and” joins values, the source holds several entries; their conditions need not be identical. Identical values can stand only once. Inconclusive results are not listed. Calls of active or inactive are those of the source.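 The calls were made as follows, unless noted: active = normalized viability below 100% at a tested concentration; inactive = the rest.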
Assays:
[1] = Wnt pathway potentiators raising nuclear beta-catenin – imaging, WNT3A-conditioned medium, mouse C2C12, NPC library, primary screen (AID 1117326; in the data active = nuclear beta-catenin stimulation mostly above about 4.2%, no sharp cut-off; inactive = mostly below about 10%); settings: stronger effect = higher value
[2] = stimulators of insulin release from INS-1E, primary screen, cell-based, 5 mM glucose, NPC library (AID 1117329;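 active = compound raises insulin release from rat beta cells at 5 mM glucose, no numeric limit stated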); settings: rat INS-1E insulin secretion, at 10 µM, stronger effect = higher value
[3] = growth inhibition of GSK3B-pretreated HCT116 cells – cell-based, CellTiter-Glo, 0.2 to 20 µM (AID 1117336;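 active = compounds lowering colon cancer cell viability after pretreatment blocking the GSK3B kinase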); settings: HCT116 viability after GSK3B inhibitor, at 20 µM, stronger effect = higher value
[4] = inhibition of endothelial tube formation, primary screen, imaging, VEGF stimulated, CD31 staining, tube area, NPC library (AID 1117340;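 active = compound that reduces growth-factor-driven endothelial tube area in a mixed cell culture, no cutoff stated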); settings: VEGF-stimulated ADSC/ECFC co-culture, at 10 µM, stronger effect = higher value
[5] = GLP1 release stimulators, primary, NCI-H716, NPC library (AID 1117341;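 active = compound raises GLP1 secretion from the human gut endocrine cells, with no numeric limit stated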); settings: NCI-H716 cells, at 10 µM, stronger effect = higher value
[6] = HCT116 colon cancer cell growth inhibition, primary screen, CellTiter-Glo luminescence, NPC library (AID 1117342;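 active = compounds that lower survival of HCT116 colon cancer cells in the luminescence readout, no numeric limit stated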); settings: at 20 µM (top of the series)
[7] = reduced SW480 viability measured with CellTiter-Glo, NPC library, primary (AID 1117343;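 active = compounds that lower viability of the colon cancer cells in the luminescence readout, with no numeric limit stated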); settings: CellTiter-Glo luminescence; at 20 µM (top of the series) unless noted
[8] = NPC library primary testing for decreased DLD-1 cell viability via CellTiter-Glo (AID 1117346;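 active = compounds that lower survival of DLD-1 colon cancer cells in the luminescence readout, no cutoff given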); settings: DLD-1 viability, CellTiter-Glo luminescence; at 20 µM (top of the series)
[9] = viability loss in pontine glioma line – cell-based, SU-DIPG-XIII, MIPE4.0, CellTiter-Glo, qHTS, dose response (AID 1347061; cut-off not given, nearly all actives have AC50 up to about 37 µM;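 also: cells exposed to compound for 48 hours before readout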); settings: CellTiter-Glo ATP luminescence
[10] = viability loss in pontine glioma line – cell-based, SU-DIPG-IV, MIPE4.0, CellTiter-Glo, qHTS, dose response (AID 1347063; cut-off not given, nearly all actives have AC50 up to about 30 µM;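 also: compound exposure lasted 48 hours before the viability readout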); settings: CellTiter-Glo ATP luminescence
[11] = viability loss in pontine glioma line – cell-based, JHH-DIPG-1, MIPE4.0, CellTiter-Glo, qHTS, dose response (AID 1347062; cut-off not given, nearly all actives have AC50 up to about 27 µM;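 also: cells exposed to compound for two days before readout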); settings: JHH-DIPG-1 viability, CellTiter-Glo ATP luminescence
[12] = JHH-DIPG-1 glioma cell viability, MIPE5.0 library, CellTiter-Glo luminescence, qHTS (AID 1347067; cut-off not given, nearly all actives have AC50 up to about 26 µM;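 also: cells exposed to compound for 48 hours before readout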); settings: JHH-DIPG-1 glioma viability, CellTiter-Glo ATP luminescence
[13] = growth inhibition of DIPG cells – cell-based, MIPE5.0 library, qHTS (AID 1347068; cut-off not given, nearly all actives have IC50 up to about 30 µM); settings: SU-DIPG-XXV viability
[14] = viability loss with induced miR-34 in A549 – imaging, A549 dox-inducible miR-34, nuclei and caspase counts, primary screen (AID 1347080;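 active = compounds whose cell count with miR-34 switched on is under 0.7 times the count with it off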); settings: A549 miR-34 inducible, Hoechst nuclei count, 48 h
[15] = MELAS cybrid and Rieske KO viability enhancers – cell-based, MELAS cybrids, Rieske KO mouse fibroblasts, CellTiter-Glo, primary screen (AID 1508586;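 active = mean z-score across replicates of 1.96 or higher in either the MELAS or the Rieske mutant cell line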;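 also: z relative to plate mean and SD of compound and empty wells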); settings: low glucose
[16] = galactose survival enhancers in mitochondrial complex I cybrids – cell-based, galactose medium, ATP luminescence, primary screen (AID 1645843;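 active = z-score of at least 1.8 in each of two replicates, scored against plate mean and spread of sample wells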;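 also: positive z means more ATP and so rescue of galactose-driven cybrid death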); settings: complex I mutant cybrid cells, 72 h, stronger effect = higher value
[17] = P. berghei load reduction in hepatocytes – cell-based, HepG2, luciferase luminescence, HepG2 viability, primary screen (AID 624349; in the data active = parasite load remaining mostly below about 12%, no sharp cut-off; inactive = mostly above about 10%;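 also: 100% = mean of DMSO negative control wells on the same plate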); settings: P. berghei liver stage in HepG2, luciferase luminescence, concentration not given here; parasite load remaining: stronger effect = lower value; viability: measured here: HepG2 viability without parasites
[18] = viability loss in pontine glioma line – cell-based, SU-DIPG-XXV, MIPE5.0, CellTiter-Glo, qHTS, dose response (AID 1347065; cut-off not given, nearly all actives have AC50 up to about 26 µM;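 also: cells exposed to compound for 48 hours before ATP readout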); settings: CellTiter-Glo ATP luminescence
[19] = drug combination growth inhibition, ovarian cancer – cell-based, oncology-focused library, rucaparib conditional, profiling panel (AID 1508598); settings: patient-derived ovarian cancer cells, CellTiter-Glo viability, 144 h, stronger effect = lower value
[20] = stronger effect = lower value, cell number ratio, induced over uninduced
[21] = measured here: relative caspase fold change +Dox/-Dox
[22] = measured here: total cells with miR-34 induction, stronger effect = lower value
[23] = measured here: total cells without miR-34 induction
[24] = MELAS cybrid survival, CellTiter-Glo 48 h, stronger effect = higher value
[25] = Rieske KO mouse fibroblast survival, CellTiter-Glo 72 h

O[C@@H](CNC[C@H](O)[C@H]1CCc2cc(F)ccc2O1)[C@@H]1CCc2cc(F)ccc2O1
-2.1%: nuclear beta-catenin stimulation ([1]; stimulation, at 2 µM)
inactive: nuclear beta-catenin stimulation ([1]; at 10 µM) 8.6% | insulin secretion stimulation [2] 2.75% | GLP1 secretion stimulation [5] 5.8% | outcome [9]
active: viability decrease [3] 108% | tube area decrease [4] 60.9% | inhibition of viability [6] 112% | viability decrease (inhibition) [7] 130% | viability decrease (inhibition) [8] 101% | AC50 [10] 20.9 µM

Cc1c(C(=O)NN2CCCCC2)nn(-c2ccc(Cl)cc2Cl)c1-c1ccc(Cl)cc1
inactive: nuclear beta-catenin stimulation ([1]; at 10 µM) -0.4% | insulin secretion stimulation [2] 3% | GLP1 secretion stimulation [5] 1.2% | outcome [13] | fold change [14, 20] 0.783 and 0.989 | z-score [15, 24] -1.37 and -3.1 | z-score [16] -2.65
active: viability decrease [3] 109% | tube area decrease [4] 110% | inhibition of viability [6] 108% | viability decrease (inhibition) [7] 130% | viability decrease (inhibition) [8] 101% | AC50 [9] 20.9 µM | AC50 [11] 16.6 µM | AC50 [10] 16.6 µM | AC50 [12] 18.6 µM
4800 and 7920: cell count [14, 22]
0.317 and -0.818: z-score [15, 25]
0.923 and 2.07: fold change [14, 21]
-0.1%: nuclear beta-catenin stimulation ([1]; stimulation, at 2 µM)
6120 and 8010: cell count [14, 23]

CC(=O)O[C@@]12CO[C@@H]1C[C@H](O)[C@@]1(C)C(=O)[C@H](O)C3=C(C)[C@@H](OC(=O)[C@H](O)[C@@H](NC(=O)OC(C)(C)C)c4ccccc4)C[C@@](O)([C@@H](OC(=O)c4ccccc4)[C@H]21)C3(C)C
49.3%: nuclear beta-catenin stimulation ([1]; stimulation, at 2 µM)
inactive: parasite load remaining [17] 80.3% | insulin secretion stimulation [2] -0.6% | GLP1 secretion stimulation [5] -0.5% | outcome [12] | outcome [13] | fold change [14, 20] 0.999 | z-score [15, 24] -1.22 | z-score [16] -0.435
114%: viability [17]
active: nuclear beta-catenin stimulation ([1]; at 10 µM) 66.2% | viability decrease [3] 71.8% | tube area decrease [4] 98.1% | inhibition of viability [6] 58.9% | viability decrease (inhibition) [7] 36.5% | viability decrease (inhibition) [8] 31.8% | AC50 [18] 0.00209 µM
0.907: fold change [14, 21]
2910: cell count [14, 22] | cell count [14, 23]
0.541: z-score [15, 25]

COc1cc(Nc2c(C#N)cnc3cc(OCCCN4CCN(C)CC4)c(OC)cc23)c(Cl)cc1Cl
0.682: fold change [14, 21]
-0.399: z-score [15, 25]
inactive: nuclear beta-catenin stimulation ([1]; at 10 µM) 17.6% | insulin secretion stimulation [2] 2.2% | tube area decrease [4] 1.5% | fold change [14, 20] 0.893 | viability ([19]; at 0.000305 µM, OCI-C5x cells, with rucaparib 10 µM, 100% = cells with rucaparib alone) 120% | viability ([19]; at 0.000305 µM, OCI-C5x cells, without rucaparib) 107% | viability ([19]; at 0.00122 µM, OCI-C5x cells, with rucaparib 10 µM, 100% = cells with rucaparib alone) 121% | viability ([19]; at 0.00122 µM, OCI-C5x cells, without rucaparib) 109% | viability ([19]; at 0.00488 µM, OCI-C5x cells, with rucaparib 10 µM, 100% = cells with rucaparib alone) 119% | viability ([19]; at 0.00488 µM, OCI-C5x cells, without rucaparib) 107% | viability ([19]; at 0.00488 µM, OCI-P5x cells, with rucaparib 20 µM, 100% = cells with rucaparib alone) 101% | viability ([19]; at 0.00488 µM, OCI-P5x cells, without rucaparib) 102% | viability ([19]; at 0.0195 µM, OCI-C5x cells, with rucaparib 10 µM, 100% = cells with rucaparib alone) 122% | viability ([19]; at 0.0195 µM, OCI-C5x cells, without rucaparib) 104% | viability ([19]; at 0.0195 µM, OCI-P5x cells, without rucaparib) 102% | viability ([19]; at 0.0781 µM, OCI-C5x cells, with rucaparib 10 µM, 100% = cells with rucaparib alone) 132% | viability ([19]; at 0.0781 µM, OCI-C5x cells, without rucaparib) 111% | viability ([19]; at 0.0781 µM, OCI-P5x cells, without rucaparib) 103% | viability ([19]; at 0.313 µM, OCI-C5x cells, with rucaparib 10 µM, 100% = cells with rucaparib alone) 125% | viability ([19]; at 0.313 µM, OCI-C5x cells, without rucaparib) 101% | viability ([19]; at 1.25 µM, OCI-C5x cells, with rucaparib 10 µM, 100% = cells with rucaparib alone) 113% | viability ([19]; at 1.25 µM, OCI-C5x cells, without rucaparib) 108%
-1%: nuclear beta-catenin stimulation ([1]; stimulation, at 2 µM)
active: viability decrease [3] 110% | GLP1 secretion stimulation [5] 47.9% | inhibition of viability [6] 113% | viability decrease (inhibition) [7] 132% | viability decrease (inhibition) [8] 102% | AC50 [11] 20.9 µM | AC50 [10] 20.9 µM | AC50 [18] 13.2 µM | AC50 [12] 11.8 µM | z-score [15, 24] 2.73 | viability ([19]; at 0.000305 µM, OCI-P5x cells, with rucaparib 20 µM, 100% = cells with rucaparib alone) 88.1% | viability ([19]; at 0.000305 µM, OCI-P5x cells, without rucaparib) 68.6% | viability ([19]; at 0.00122 µM, OCI-P5x cells, with rucaparib 20 µM, 100% = cells with rucaparib alone) 87.4% | viability ([19]; at 0.00122 µM, OCI-P5x cells, without rucaparib) 30.3% | viability ([19]; at 0.0195 µM, OCI-P5x cells, with rucaparib 20 µM, 100% = cells with rucaparib alone) 96.8% | viability ([19]; at 0.0781 µM, OCI-P5x cells, with rucaparib 20 µM, 100% = cells with rucaparib alone) 94.7% | viability ([19]; at 0.313 µM, OCI-P5x cells, with rucaparib 20 µM, 100% = cells with rucaparib alone) 80.8% | viability ([19]; at 0.313 µM, OCI-P5x cells, without rucaparib) 91% | viability ([19]; at 1.25 µM, OCI-P5x cells, with rucaparib 20 µM, 100% = cells with rucaparib alone) 57.8% | viability ([19]; at 1.25 µM, OCI-P5x cells, without rucaparib) 95.2% | viability ([19]; at 5 µM, OCI-C5x cells, with rucaparib 10 µM, 100% = cells with rucaparib alone) 49.5% | viability ([19]; at 5 µM, OCI-C5x cells, without rucaparib) 61.4% | viability ([19]; at 5 µM, OCI-P5x cells, with rucaparib 20 µM, 100% = cells with rucaparib alone) 24.4% | viability ([19]; at 5 µM, OCI-P5x cells, without rucaparib) 42%
1100: cell count [14, 23]
986: cell count [14, 22]
